# Only some compounds are listed: those with a hit (about 1.3% of all), similar ones and a draw of the others.
# TRPV1 agonist – agonists of human vanilloid receptor 1 (TRPV1); TRPV1-expressing cells, Fluo-8 calcium influx, agonist mode; activation, % at 8.33 µM; Q8NER1; AID 540275; actives 0.19% (n = 320,000); in the data active = activation above about 80%; inconclusive = between about 30% and that limit; note: 0% is about no effect
# Target sequence (Q8NER1 whole entry, looked up): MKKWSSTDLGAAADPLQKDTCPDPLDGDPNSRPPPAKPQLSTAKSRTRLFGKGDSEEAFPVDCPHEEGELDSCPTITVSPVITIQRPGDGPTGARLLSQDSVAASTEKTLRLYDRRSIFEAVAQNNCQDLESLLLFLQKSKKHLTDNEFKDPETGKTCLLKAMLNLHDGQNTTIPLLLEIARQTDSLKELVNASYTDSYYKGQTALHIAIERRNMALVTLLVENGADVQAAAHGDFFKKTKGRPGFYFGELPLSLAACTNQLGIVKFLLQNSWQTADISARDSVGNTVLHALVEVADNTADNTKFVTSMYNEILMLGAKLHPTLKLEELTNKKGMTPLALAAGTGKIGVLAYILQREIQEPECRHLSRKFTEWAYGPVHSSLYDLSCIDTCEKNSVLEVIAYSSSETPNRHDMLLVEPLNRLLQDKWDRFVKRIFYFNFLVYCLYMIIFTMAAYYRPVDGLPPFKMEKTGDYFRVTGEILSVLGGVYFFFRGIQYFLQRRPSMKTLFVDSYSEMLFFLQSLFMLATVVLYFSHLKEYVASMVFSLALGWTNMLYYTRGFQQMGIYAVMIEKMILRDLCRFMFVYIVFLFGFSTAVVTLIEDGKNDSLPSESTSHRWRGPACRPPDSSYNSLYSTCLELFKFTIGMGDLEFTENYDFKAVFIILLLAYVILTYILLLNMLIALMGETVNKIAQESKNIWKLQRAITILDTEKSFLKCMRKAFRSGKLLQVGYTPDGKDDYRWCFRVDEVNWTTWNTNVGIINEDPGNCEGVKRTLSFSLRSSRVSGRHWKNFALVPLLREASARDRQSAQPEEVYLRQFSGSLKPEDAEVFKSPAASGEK
#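 TRPV1-expressing cells were cultured overnight at 35.5C and loaded with Fluo-8 calcium dye for 40 to 90 min at room temperature. After a 10 s baseline, compound was added and calcium influx was read kinetically for 3 min (ex 480/em 520 nm).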
# TRPV1 PAM – enhances activation of the human vanilloid receptor TRPV1; Q8NER1; TRPV1-expressing cells, Fluo-8 calcium influx, capsaicin EC20 potentiation; potentiation, % at 8.33 µM; actives 0.02% (n = 320,000); AID 540277; in the data active = potentiation above about 80%; inconclusive = between about 30% and that limit; note: 0% is about no effect
#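 Cells expressing TRPV1 were dye-loaded with Fluo-8 and read kinetically: 10 s baseline, 3 min after compound (agonist portion), then 2 min after EC20 capsaicin (allosteric enhancer portion). Calcium-bound dye fluorescence at 480/520 nm.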
# KCNH2 3.1 block – KCNH2 3.1 (human) potassium channel inhibition | actives 0.95% (n = 340,000) | activity change, % (tested at about 1.8 µM) | U2OS KCNH2 3.1, thallium flux FluxOr; hits give low values;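 active = maximum activity change below -70%; inconclusive = maximum activity change from -70% to -50%; inactive = maximum activity change above -50%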;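 note: thallium influx rate constant from kinetic fluorescence after stimulation buffer; % is set by controls: 0 for no effect and ±100 for the full control effect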
#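 Normalized rate constant (relative to positive and negative DMSO controls) derived from a 2 min kinetic fluorescence read after stimulation; U2OS cells expressing the 3.1 isoform via virus at 1.77 x 10^8 /mL.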
# KCNH2 WT inh – blocks the wildtype human KCNH2 potassium channel. activity change, % at 1.84 µM. U2OS, BacMam KCNH2, thallium flux FluxOr; hits give low values. actives 0.37% (n = 340,000). Q12809;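 active = maximum activity change below -70%; inconclusive = maximum activity change between -70% and -50%; inactive = maximum activity change above -50%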; note: % is set by controls: 0 for no effect and ±100 for the full control effect
#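 U2OS cells were transduced with wild-type KCNH2 virus (2.03 x 10^8 / mL) for 4 h at room temperature, then cultured overnight at 37 C. Thallium flux was read with FluxOr dye. Rate constants were normalized to DMSO controls.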
# TRPML1 ag – human mucolipin-1 channel agonism | Q9GZU1 | TRPML1-expressing cells, Ca2+ dye fluorescence, FDSS | activation, % (no concentration beside the values) | actives 0.12% (n = 410,000); in the data active = activation above about 50%; inconclusive = mostly about 30% to 49%; note: 0% is about no effect
#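 Tet-induced TRPML1-DL cells, 1,500 per well, cultured overnight, were loaded with a no-wash Ca2+ dye for 45–90 min. Calcium fluorescence was recorded on the FDSS for 110 s after compound addition, before the EC80 agonist (4 uM 54-4) was added.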
# TRPML1 blocker – blocks the human TRPML1 channel; Q9GZU1; TRPML1-inducible cells, Ca2+ dye fluorescence, FDSS; hits give low values; inhibition of EC80 agonist-evoked calcium signal; activity change, negative = inhibition, % (concentration not given with the values); actives 0.02% (n = 390,000); in the data active = activity change below about -50%; inconclusive = between about -30% and that limit;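 note: stimulus is agonist 54-4 at its EC80 concentration; % is set by controls: 0 for no effect and ±100 for the full control effect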
#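 Tet-induced TRPML1-DL cells loaded with Ca8 no-wash calcium dye were read kinetically on FDSS. Compound addition was followed by EC80 agonist 54-4 (4 uM final); inhibition was read over 110 s.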
# * marks the source's active call; other numbers are inactive results; ? = inconclusive; . = not tested or not shown.
SMILES,TRPV1 agonist,TRPV1 PAM,KCNH2 3.1 block,KCNH2 WT inh,TRPML1 ag,TRPML1 blocker
COc1ccc(NC(=O)C2CCN(S(=O)(=O)c3ccc4c(c3)CCCC(=O)N4)CC2)cc1OC,.,.,.,.,3,-4
Cc1ccc(C)c(NC2=NS(=O)(=O)c3ccccc32)c1,0,3,12,5,0,4
CC(C)CCC(CCNCc1ccccn1)c1ccc(Cl)cc1 (configuration not stated),22,-9,-91*,-33,2,26
CN(C)c1ccc(/C=C/c2c(Br)cnc3ccccc23)cc1,.,.,.,.,1,.
CC(C)(C)n1ncc2c(=O)n(Cc3c(F)ccc(Cl)c3Cl)cnc21,.,.,.,.,2,6
CCc1ccc(Nc2nnc(SC(C)C(=O)NC3CC3)s2)cc1 (configuration not stated),.,.,10,19,1,-14
O=C(c1cc(Sc2ccc(Cl)cc2)nc2ccccc12)N1CCN(c2ccccn2)CC1,2,1,-78*,8,0,27
Cc1ccccc1NC1=NS(=O)(=O)c2ccccc21,-1,8,1,-285*,0,-5
CCN(CC)c1ccc2cc(-c3nc(-c4cccs4)no3)c(=O)oc2c1,.,.,.,.,24,-14
Cc1cccc(C)c1NC(=O)CN(C)S(=O)(=O)c1ccc(-c2ccc(=O)[nH]n2)s1,2,-10,-177*,15,0,0
CSc1ccc(/C=N/NC(=O)CN2CCN(Cc3ccccc3)CC2)cc1,-6,-2,-73*,-1,0,9
CCC(Oc1ccccc1)C(=O)Nc1cc(-c2ccccc2OC)nn1-c1ccccc1 (configuration not stated),.,.,.,.,0,-21
COc1cccc(Cn2c(=O)n(CCc3ccccc3)c(=O)c3c2c2cc(OC)ccc2n3C)c1,.,.,.,.,0,-5
O=C(Cn1[nH]c(=O)c2ccccc2c1=O)NNC(=O)c1ccccc1,0,-2,18,-270*,3,19
N=c1c2c(-c3ccccc3)c(-c3ccccc3)oc2ncn1CCCN1CCOCC1,10,-5,-46,-12,-1,17
COc1ccc(CC2(CO)CCN(CC3=Cc4cc(Cl)ccc4OC3)CC2)cc1,-1,6,-74*,-41,0,34
Cc1ccccc1OC(=O)CSc1nnc(-c2ccc3c(c2)OCO3)o1,.,.,.,.,2,49
COCCN1Cc2cccc(C(=O)Nc3cccc(-c4nc5ccccc5[nH]4)c3)c2C1=O,23,-11,-73*,26,3,9
Cc1ccc(C=C2C(=O)c3ccccc3C2=O)o1,-1,2,-83*,-2,2,-2
Clc1nnc(NC2CCCCC2)c(Cl)c1Cl,.,.,-77*,11,1,10
CCCCCCC[n+]1ccc(/C=C/c2c(C)[nH]c3ccccc23)cc1,.,.,.,.,57*,.
CSCCNC(=O)c1ccc2nc(C3CCCCC3)oc2c1,92*,1,4,-11,-1,22
COc1ccc2nc(SCC(=O)N3CCCCCC3)c(C#N)cc2c1,18,-15,-88*,3,1,30
Cc1ccccc1C(=O)Nc1cccc(OCc2cc(=O)n3c4c(sc3n2)CCCC4)c1,.,.,.,.,1,6
O=C(Cn1c(=O)n2nc(-c3cccc(F)c3)nc2c2ccccc21)N1CCN(c2ccccc2F)CC1,.,.,.,.,1,-14
SMILES,TRPV1 agonist,TRPV1 PAM,KCNH2 3.1 block,KCNH2 WT inh,TRPML1 ag,TRPML1 blocker
Cc1nn2c(C)c(C(=O)NCc3cccc(Br)c3)cnc2c1-c1ccccc1,.,.,.,.,3,13
CCOc1ccc(N(CC(=O)N/N=C/c2ccccn2)S(=O)(=O)c2ccc(Cl)cc2)cc1,0,2,-81*,-4,2,30
OCCC1CN(Cc2cccn2-c2ccccn2)CCN1C1CCCC1 (configuration not stated),-2,-1,0,42,0,0
COc1ccc(CN(C(=O)CSc2nnc(-c3c[nH]c4ccccc34)o2)c2ccc(F)cc2)cc1OC,-2,2,-5,-280*,1,-7
O=C(Nc1cc(F)ccc1F)c1cnn2c1NC(=C1CC1)C=C2C(F)F,.,.,.,.,0,.
Nc1cccc(-c2nnc3n2CCCCC3)c1,4,-7,2,-4,-1,7
O=C(Nc1ccn(CCCN2CCN(c3ncccn3)CC2)c(=O)n1)OCc1ccccc1,.,.,-2,-74*,.,.
Cc1ccccc1C(=O)Nc1ccnn1C1CCN(CCCc2ccccc2)CC1,-10,10,-106*,-139*,0,-12
CCCn1c2ccccc2c2cnn(CC(=O)NC3CCC(C)CC3)c(=O)c21 (configuration not stated),10,-1,13,-3,-1,23
O=C(CN1C(=O)COc2ccc(S(=O)(=O)N3CCCC3)cc21)NC1CC1,1,?,0,-83*,.,.
Cc1ccc2c(CN3CCN(S(=O)(=O)/C=C/c4ccccc4)CC3)cc(=O)oc2c1,-4,23,-89*,-32,2,-10
OC1CCN(CC(O)C(F)(F)F)CC1 (configuration not stated),3,-7,-102*,2,1,-2
Cc1cc(OCC(=O)Nc2ccc(C(=O)OC3CCCCC3)cc2)cc(C)c1Cl,.,.,.,.,1,1
O=C(NCC1COc2ccccc2O1)c1ccc(Br)s1 (configuration not stated),85*,16,-16,3,2,-9
NC(=O)c1ccsc1NC(=O)CSc1ccccc1F,-2,0,-8,1,1,16
COc1ccccc1C(=O)Nc1ccnn1C1CCN(C)CC1,2,4,2,7,-1,20
CC1CC(C)CN(Cc2nc(N)nc(Nc3ccc4ccccc4c3)n2)C1 (configuration not stated),11,-12,-113*,-5,-1,-3
O=c1[nH]c(=S)[nH]c2n[nH]nc12,.,.,.,.,1,.
CN(C)c1ccc(/C=C2\NC(=O)NC2=O)cc1,.,.,.,.,0,.
COc1ccc(CN2CC[C@H]3C=CCc4cccc(c43)C2)cc1,8,-2,-85*,1,1,8
O=C(Nc1ccccc1)c1ccc(NCCN2C(=O)CCC2=O)c([N+](=O)[O-])c1,0,3,24,0,1,-6
CN(C)c1ccc(/C=C2\C=Nc3ccccc32)cc1,.,.,.,.,-1,.

# High-throughput results as filed in PubChem BioAssay.
